Bioassay records deposited in PubChem by Fisher Drug Discovery Resource Center.
Compounds with a hit are over-represented: about 0.24% of the library has one in this group of screens.
mcGAS lum: cyclic GMP-AMP synthase inhibitors, mouse, primary biochemical chemiluminescence; hit rate 0.15% among 160,000; recombinant cGAS, Kinase-Glo ATP depletion luminescence; Q8C6L5; inhibition, % at 12.5 µM;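 note: 0% = negative control wells and 100% = reference inhibitor with no enzyme activity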
hcGAS lum: Primary biochemical luminescence assay for human cyclic GMP-AMP synthase inhibitors; Q8N884; recombinant h-cGAS, ATP depletion, Kinase-Glo luminescence; inhibition, % at 12.5 µM; hit rate 0.081% among 290,000;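 note: 0% = vehicle reaction and 100% = reaction without DNA for no activity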
Target sequence (Q8N884 whole entry, looked up): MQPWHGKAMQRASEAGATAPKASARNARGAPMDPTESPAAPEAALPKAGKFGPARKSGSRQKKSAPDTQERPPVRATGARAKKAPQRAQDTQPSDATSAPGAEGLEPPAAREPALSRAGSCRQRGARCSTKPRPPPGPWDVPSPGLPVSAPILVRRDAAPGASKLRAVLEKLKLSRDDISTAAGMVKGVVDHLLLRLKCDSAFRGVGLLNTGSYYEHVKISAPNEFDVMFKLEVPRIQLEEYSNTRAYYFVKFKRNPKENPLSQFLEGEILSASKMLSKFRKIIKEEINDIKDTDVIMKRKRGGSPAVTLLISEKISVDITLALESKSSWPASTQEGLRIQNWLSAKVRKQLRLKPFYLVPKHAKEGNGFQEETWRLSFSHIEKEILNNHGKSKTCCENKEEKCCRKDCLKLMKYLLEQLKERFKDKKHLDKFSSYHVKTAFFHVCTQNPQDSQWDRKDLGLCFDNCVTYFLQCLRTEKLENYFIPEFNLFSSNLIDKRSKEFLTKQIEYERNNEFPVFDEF
NPYLR7 ag: agonists of mosquito NPYLR7 receptor, primary screen, cell-based, Aedes aegypti, calcium fluorescence, mosquito biting behavior. Aedes aegypti neuropeptide Y-like receptor 7 (NPYLR7). activation, % at 10 µM. AID 1259423, 2018. hit rate 0.15% among 270,000. HEK293T NPYLR7/Galpha15, GCaMP6s calcium fluorescence; in the data active = activation above about 40%;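 note: 0% = vehicle and 100% = reference agonist at the receptor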
An asterisk follows results filed as active. Cut-off read from the data, not from the text of the source, unless noted: active = inhibition above about 40%; inactive = the rest.

Results for Cc1cc(C)nc(SCc2cc(=O)c(OC(=O)Cc3ccc([N+](=O)[O-])cc3)co2)n1 ?
mcGAS lum: 9; hcGAS lum: -6; NPYLR7 ag: -11

Results for Cc1cccc(CC(=O)Oc2coc(CSc3nc(C)cc(C)n3)cc2=O)c1 ?
mcGAS lum: 26; hcGAS lum: 2; NPYLR7 ag: -15

What do the screens show for `CC(C)Cc1noc(CN(CCO)CCN2CCOCC2)n1`?
hcGAS lum: -11; NPYLR7 ag: 3

What do the screens show for `CC(C)Oc1ccc(S(=O)(=O)N2CCCCC2)cc1NC(=O)CSc1nncn1C1CC1`?
mcGAS lum: 56*; hcGAS lum: -1; NPYLR7 ag: -4

How did C=C1C(=O)O[C@@H]2C[C@@]3(C)CCC[C@H](C)C3=C[C@H]12 do in these assays?
mcGAS lum: 93*; hcGAS lum: -4; NPYLR7 ag: -6

How did Nc1ccc2c3c(cccc13)C(=O)N(c1ccccc1)C2=O do in these assays?
hcGAS lum: -1; NPYLR7 ag: 76*

Results for Cc1ccc(C)c(NC(=O)CN(C)C(=O)Cn2nc(C)c([N+](=O)[O-])c2C)c1 ?
hcGAS lum: -8; NPYLR7 ag: -7

Results for CCC(C)NC(=O)c1nn(-c2ccc(C)c(Cl)c2)c(=O)n(Cc2ccccc2Cl)c1=O (configuration not stated) ?
mcGAS lum: -2; hcGAS lum: -5; NPYLR7 ag: 15

How did CCCc1[nH]n(C)c(=O)c1C1=C(N2CCC(C)CC2)C(=O)N(c2ccc(OC)c(OC)c2)C1=O do in these assays?
mcGAS lum: -3; hcGAS lum: -6; NPYLR7 ag: 17

Results for CCOC(=O)c1cc(-c2ccc(N3CCN(C(=O)c4cc(C)nn4C)CC3)cc2)n(-c2cccc(F)c2)n1 ?
mcGAS lum: -4; hcGAS lum: 0; NPYLR7 ag: 19

Results for CCOC(=O)c1c(-c2ccccc2)csc1N=Cc1nc(-c2ccccc2)oc1O ?
mcGAS lum: -8; hcGAS lum: -6; NPYLR7 ag: 97*

Results for O=c1[nH]c2ccc(Cl)cc2o1 ?
hcGAS lum: -4; NPYLR7 ag: 7

How did Cc1ccc(S(=O)(=O)Nc2cc(Sc3ncn[nH]3)c(O)c3ccccc23)c(C)c1 do in these assays?
mcGAS lum: 40*; hcGAS lum: -8; NPYLR7 ag: -6

How did CN1C(=CC=C2C(=O)Oc3ccccc3C2=O)C(C)(C)c2ccccc21 do in these assays?
hcGAS lum: -7; NPYLR7 ag: 49*

What do the screens show for `CC(Sc1nnc(C(F)(F)F)n1C)C(=O)Nc1ccc2c(c1)OCO2` (configuration not stated)?
mcGAS lum: -2; hcGAS lum: -6; NPYLR7 ag: 1

How did COc1ccc(CNC(=O)c2cc(N(C)C3CCCCC3)nc3ccccc23)cc1OC do in these assays?
mcGAS lum: -3; hcGAS lum: -11; NPYLR7 ag: 5

How did CCOC(=O)Cc1cc(=O)n2[nH]c(-c3ccc(Br)cc3)cc2n1 do in these assays?
hcGAS lum: -3; NPYLR7 ag: 7

Results for COCCCNC(=O)c1cc(NC(=O)c2ccc(OC)cc2)ccc1N1CCN(c2ccccc2OC)CC1 ?
mcGAS lum: -4; hcGAS lum: -3; NPYLR7 ag: -2

What do the screens show for `CC(C)c1ccc(-n2ncc(C(=O)NNc3cccc(Cl)c3)c2N)cc1`?
hcGAS lum: -11; NPYLR7 ag: 0

Results for CCOc1cc(C=C2SC(=S)N(c3ccc(OC)cc3)C2=O)ccc1O ?
mcGAS lum: -6; hcGAS lum: -7; NPYLR7 ag: -4

Results for COc1cccc(C2C(Oc3cccc(C#N)c3)C(=O)N2CC2CCCO2)c1 (configuration not stated) ?
hcGAS lum: -6; NPYLR7 ag: 7

Results for O=C(O)C1(C(=O)O)CCC1.[NH2-].[NH2-].[Pt+2] ?
mcGAS lum: -4; hcGAS lum: 0; NPYLR7 ag: 2

What do the screens show for `CCN(CC(=O)Nc1cc(-c2ccccc2)nn1-c1ccc(Cl)c(Cl)c1)C(=O)Nc1cc(OC)cc(OC)c1`?
mcGAS lum: -4; hcGAS lum: -2; NPYLR7 ag: -2

How did COCCCNCc1c(-c2ccccc2)noc1N1CCc2ccccc2C1 do in these assays?
hcGAS lum: -3; NPYLR7 ag: 15

Results for CC(=O)Oc1c(/C=C(\C#N)C(N)=O)[nH]c2ccccc12 ?
hcGAS lum: 4; NPYLR7 ag: 51*

Results for C=CCOc1ccc(C=C2COc3ccccc3C2=O)cc1OC ?
mcGAS lum: 46*; hcGAS lum: -3; NPYLR7 ag: 3

How did COCc1cc(C)nc(N/N=C\c2cc(I)c(OC)c(OC)c2)c1C#N do in these assays?
mcGAS lum: -5; hcGAS lum: -3; NPYLR7 ag: -2

What do the screens show for `CC(C)C(C(=O)O)N1C(=O)/C(=C/c2ccc(N(C)C)cc2)SC1=S` (configuration not stated)?
mcGAS lum: -7; hcGAS lum: -3; NPYLR7 ag: 54*

What do the screens show for `CC1=C(C(=O)N2CCC(CCC(=O)Nc3ccc(F)c(Cl)c3)CC2)OCCO1`?
hcGAS lum: -1; NPYLR7 ag: 1

Results for COC(=O)C1CCN(C(=O)Cn2cc(C(F)(F)F)cc(Cl)c2=O)CC1 ?
hcGAS lum: -12; NPYLR7 ag: 1

How did C[C@@H](NC(=O)/C(C#N)=C/c1ccc(O)c(O)c1)c1ccccc1 do in these assays?
mcGAS lum: -1; hcGAS lum: 5; NPYLR7 ag: 5

How did COCc1[nH]n2c(=O)cc(Cc3ccccc3)nc2c1-c1ccccc1 do in these assays?
hcGAS lum: 56*; NPYLR7 ag: -4

How did CCC(NC)c1ccc(-c2cccc3ncccc23)cc1 (configuration not stated) do in these assays?
hcGAS lum: 1; NPYLR7 ag: 11

Results for O=c1cc(Cc2ccccc2)nc2c(-c3ccccc3)c(C(F)(F)F)[nH]n12 ?
hcGAS lum: 68*; NPYLR7 ag: -11

How did COc1ccccc1CCNC(=O)c1ccc(Cn2c(C)nc3ccccc32)o1 do in these assays?
hcGAS lum: -3; NPYLR7 ag: 64*

Results for NC(=O)c1c(SCC(=O)c2ccc(F)cc2)sc2c(O)cc(=O)[nH]c12 ?
mcGAS lum: -1; hcGAS lum: 0; NPYLR7 ag: 1

Results for O=c1[nH]cnc2c1C(c1cccc([N+](=O)[O-])c1)c1c(nc[nH]c1=O)O2 ?
mcGAS lum: -7; hcGAS lum: -8; NPYLR7 ag: 0

How did COC(=O)c1cc(C(C)C)nc2c1c(-c1ccc(C)cc1)nn2C1CCS(=O)(=O)C1 (configuration not stated) do in these assays?
hcGAS lum: -9; NPYLR7 ag: 13

What do the screens show for `Cc1ccnc(SCc2cc(=O)c(OC(=O)Cc3ccc(F)cc3)co2)n1`?
mcGAS lum: 40*; hcGAS lum: 5; NPYLR7 ag: -16
